{
  "source": "PubChem BioAssay (EPA / NIEHS)",
  "note": "Results filed as inconclusive are left out. Active and inactive are the calls of the source. Rule for the calls: active = hit-call score of the fitted dose curve at least 0.9, where 1 is the maximum; inconclusive = response in the unintended direction; inactive = score below 0.9.",
  "data": [
    {"molecular_target": "Nucleoli Translocation, AR (gene 367) (UniProt P10275)", "sequence (P10275 whole entry, looked up, the tested form may be a part)": "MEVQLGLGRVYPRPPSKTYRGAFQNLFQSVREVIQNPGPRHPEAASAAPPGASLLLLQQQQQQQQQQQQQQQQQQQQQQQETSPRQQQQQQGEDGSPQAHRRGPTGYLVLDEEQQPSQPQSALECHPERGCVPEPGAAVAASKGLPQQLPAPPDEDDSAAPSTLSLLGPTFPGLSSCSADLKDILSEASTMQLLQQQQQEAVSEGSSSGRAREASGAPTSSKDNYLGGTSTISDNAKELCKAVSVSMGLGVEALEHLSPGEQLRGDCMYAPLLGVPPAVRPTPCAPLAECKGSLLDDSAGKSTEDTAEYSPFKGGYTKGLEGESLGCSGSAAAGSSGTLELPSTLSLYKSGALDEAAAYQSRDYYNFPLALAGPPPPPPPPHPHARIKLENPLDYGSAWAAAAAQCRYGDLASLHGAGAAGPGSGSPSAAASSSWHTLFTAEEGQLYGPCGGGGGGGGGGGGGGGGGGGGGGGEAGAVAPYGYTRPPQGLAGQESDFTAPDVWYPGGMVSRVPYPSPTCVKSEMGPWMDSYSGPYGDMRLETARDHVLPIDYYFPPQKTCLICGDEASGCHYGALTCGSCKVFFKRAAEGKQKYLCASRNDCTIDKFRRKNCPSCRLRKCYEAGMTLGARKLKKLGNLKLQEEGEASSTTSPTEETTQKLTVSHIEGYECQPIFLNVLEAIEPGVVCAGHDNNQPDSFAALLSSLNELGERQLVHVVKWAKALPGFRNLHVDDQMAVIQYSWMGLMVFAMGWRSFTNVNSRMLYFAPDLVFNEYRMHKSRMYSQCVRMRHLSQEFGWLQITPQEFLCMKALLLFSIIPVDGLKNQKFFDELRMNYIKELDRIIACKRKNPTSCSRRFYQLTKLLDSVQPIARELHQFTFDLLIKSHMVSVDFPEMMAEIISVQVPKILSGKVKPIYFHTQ", "experiment": "UPITT_HCI_U2OS_AR_TIF2_Nucleoli_Antagonist: University of Pittsburgh U2OS Androgen Receptor-Transcriptional Intermediary Factor 2 (AR-TIF2) Antagonism High Content Imaging Assay for Nucleoli Translocation (AID 2283997)", "text": "UPITT_AR_TIF2_PPIB is a cell-based, high-content imaging assay that uses U2OS, a human osteosarcoma cell line, expressing a human androgen receptor fused to red fluorescent protein and the coactivator TIF2 fused to green fluorescent protein. UPITT_HCI_U2OS_AR_TIF2_Nucleoli_Antagonist is one of four assay components measured from the UPITT_AR_TIF2_PPIB assay. It is designed to make measurements of red fluorescence localized in the nucleolar region of the cell nucleus as detected with high-content fluorescent imaging.Data from the assay component UPITT_HCI_U2OS_AR_TIF2_Nucleoli_Antagonist was analyzed into 1 assay endpoint. This assay endpoint, UPITT_HCI_U2OS_AR_TIF2_Nucleoli_Antagonist, was analyzed in the positive analysis fitting direction relative to DHT as the baseline of activity. Using a type of binding reporter, measures of receptor for loss-of-signal activity can be used to understand the binding at the pathway-level as it relates to the gene AR.\nDaughter plates containing 2 uL of 10 mM compounds in DMSO were prepared and replicated from the 384-well Library of Pharmacologically Active Compounds (LOPAC) master plates using the Bravo outfitted with a 384-well transfer head. Aluminum adhesive plate seals were applied with an Abgene Seal-IT 100 (Rochester, NY) plate sealer, and the plates were stored at -20 C in a Matrical MatriMinistore (Spokane, WA) automated compound storage and retrieval system. For screening, LOPAC daughter plates were withdrawn from -20C storage, thawed to ambient temperature, centrifuged 1-2 min at 50 g, and the plate seals were removed before the transfer of 98 uL of serum-free tissue culture medium (SFM) into wells using the BioTek Microflo liquid handler (BioTek, Winooski, VT) to generate a 200 uM intermediate stock concentration of library compounds (2.0% DMSO). The diluted compounds were mixed by repeated aspiration and dispensation using a 384-well P30 dispensing head on the Evolution P3 (EP3) liquid handling platform (PerkinElmer, Waltham, MA) and then 5 uL of diluted compounds was transferred to the wells of assay plates. In the LOPAC screen, compounds were individually tested at a final concentration of 20 uM (0.2% DMSO). After the diluted compounds had been transferred from the daughter plates to the primary HCS assay plates, aluminum adhesive plate seals were applied and the diluted daughter plates were stored frozen at -20C. To confirm active compounds identified in the primary screen, we withdrew the LOPAC daughter plates containing the 200 uM intermediate concentration of library compounds (2.0% DMSO) from -20C storage, thawed them to ambient temperature, centrifuged them for 1-2 min at 50 g, and removed the plate seals. A work list was generated to direct the Multiprobe Janus liquid handling platform (PerkinElmer) to cherry pick 75 uL from the wells of the diluted daughter plates that were flagged active in the primary screen and to reformat these into a 384-well plate hit confirmation daughter plate. Five microliters of primary HCS active compounds was then transferred into triplicate wells of assay plates using a 384-well P30 dispensing head on the Evolution P3 (EP3) liquid handling platform (PerkinElmer). […] Daughter plates containing 2 uL of the serially diluted compounds in DMSO were prepared and replicated from the 384-well serial dilution master plates using the Bravo outfitted with a 384-well transfer head. Aluminum adhesive plate seals were applied and plates were stored at -20C. […] The ImageXpress Ultra (IXU) platform (Molecular Devices LLC, Sunnyvale, CA) and The ImageXpress Micro (IXM) platform were used for imaging.", "values": [
      {"smiles": "Oc1ccc2c(c1)-c1ccccc1C2", "AC50": "12 µM (active)"},
      {"smiles": "CNS(=O)(=O)c1cc(C(=O)N2CCC(CCN3C4CCC3CC(n3c(C)nc5ccccc53)C4)(c3cccc(F)c3)CC2)c(Cl)cc1F", "note": "(stereo not given)", "outcome": "inactive"},
      {"smiles": "CCNc1ccccc1", "outcome": "inactive"},
      {"smiles": "CCOc1cccc(-n2cc(C(=O)N3CCN(c4cc(C(=O)O)c5ccccc5c4)CC3)nc2-c2ccc(C)cc2)c1", "AC50": "78.4 µM (active)"},
      {"smiles": "CCCCCCc1ccc(O)cc1O", "AC50": "14.4 µM (active)"},
      {"smiles": "O=C(O)c1cccc(N(Cc2cccnc2)c2ccc(OC(F)F)c(OC(F)F)c2)c1", "AC50": "22.1 µM (active)"},
      {"smiles": "Nc1nc2ncc(CNc3ccc(C(=O)N[C@@H](CCC(=O)O)C(=O)O)cc3)nc2c(=O)[nH]1", "outcome": "inactive"},
      {"smiles": "CCCN(C1CCN(C(=O)C2CCNCC2)CC1)[C@@H]1CCc2ccc(OC)cc2C1", "outcome": "inactive"},
      {"smiles": "CC1(C)C(=O)N(Br)C(=O)N1Br", "outcome": "inactive"},
      {"smiles": "CC(C)=CCCC(C)CCO", "note": "(stereo not given)", "outcome": "inactive"},
      {"smiles": "Cc1ccc(N)cc1O", "AC50": "37 µM (active)"},
      {"smiles": "CCCCC(CC)COC(=O)c1ccc(C(=O)OCC(CC)CCCC)cc1", "note": "(stereo not given)", "outcome": "inactive"},
      {"smiles": "Fc1ccccc1[C@@H](F)COC1CCC(Nc2ncnc3[nH]ncc23)CC1", "note": "(stereo not given in full)", "AC50": "18.3 µM (active)"},
      {"smiles": "O=C(CCCCCCCCc1cccnc1)N1CCC(C=C(c2ccccc2)c2ccccc2)CC1", "outcome": "inactive"},
      {"smiles": "CN(C)c1ccc(N=NS(=O)(=O)O)cc1", "outcome": "inactive"}
    ]}
  ]
}
